Results as given in the supplement of paper PMC10849652.
Targets with a hit are over-represented here; the source holds about 8,800 in all. About 0.5% of all pairs of compound and target were hits. A number with no mark means an inactive call.

Assays:
Assay in all cases: log2 fold change, soluble protein after heating vs DMSO (PISA); higher = thermal stabilisation; K562 lysate, 10 uM; active = over 0.2 and 3.5 SD of the protein, either way, in both replicates (recomputed)
[1] = compound: C1=CC=C(C=C1)[C@H](COC2=CC3=C(C=C2)NC(=O)N3)NC(=O)C4=CC=CN(C4=O)CC5=CC(=C(C=C5)F)F
Method in brief: (§1)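 Pellets of K562 cells were dounce-homogenised in PBS pH 7.4 with 1 mM MgCl2, and the crude extract was held at 1 mg/mL protein for a 30 min treatment with 10 μM compound. Aliquots were heated for 3 min over 48°C-58°C and pooled before NP-40 was added to 0.5% at 4°C. The supernatant from 21,000xg for 90 min was quantified by TMTpro 16plex LC-MS/MS with channel sums equalised. Values are reported from duplicates as log-two fold change in thermal stability relative to solvent controls.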

[2] = compound: CC1=C(SC2=C1C(=N[C@H](C3=NN=C(N32)C)CC(=O)N)C4=CC=C(C=C4)Cl)C
Method in brief: as §1

[3] = compound: CC1=C2C(=CC=C1)N=C(N(C2=O)C3=CC=CC=C3C)CN4C=NC5=C(N=CN=C54)N
Method in brief: as §1

[4] = compound: Cc1sc2c(c1C)C(c1ccc(Cl)cc1)=N[C@@H](CC(=O)OC(C)(C)C)c1nnc(C)n1-2
Method in brief: as §1

[5] = compound: c1ccc([C@@H]2C[C@H]2NC2CCNCC2)cc1
Method in brief: as §1

Chain of UniProt Q9BZE2 (Q9BZE2 whole entry, looked up): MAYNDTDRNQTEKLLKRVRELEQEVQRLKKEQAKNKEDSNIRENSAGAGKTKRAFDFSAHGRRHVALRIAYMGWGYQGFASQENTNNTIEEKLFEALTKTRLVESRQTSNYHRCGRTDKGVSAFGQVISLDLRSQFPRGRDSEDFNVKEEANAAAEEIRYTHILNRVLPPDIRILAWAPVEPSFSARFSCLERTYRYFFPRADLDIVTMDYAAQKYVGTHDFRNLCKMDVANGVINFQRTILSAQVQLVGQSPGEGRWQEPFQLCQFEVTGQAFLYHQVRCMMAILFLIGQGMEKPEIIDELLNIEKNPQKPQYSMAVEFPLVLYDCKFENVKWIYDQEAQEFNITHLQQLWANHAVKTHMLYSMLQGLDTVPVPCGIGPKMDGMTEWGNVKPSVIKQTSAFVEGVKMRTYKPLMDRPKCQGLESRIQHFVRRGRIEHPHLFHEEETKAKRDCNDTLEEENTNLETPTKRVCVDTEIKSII
Chain of UniProt Q9Y570 (Q9Y570 whole entry, looked up): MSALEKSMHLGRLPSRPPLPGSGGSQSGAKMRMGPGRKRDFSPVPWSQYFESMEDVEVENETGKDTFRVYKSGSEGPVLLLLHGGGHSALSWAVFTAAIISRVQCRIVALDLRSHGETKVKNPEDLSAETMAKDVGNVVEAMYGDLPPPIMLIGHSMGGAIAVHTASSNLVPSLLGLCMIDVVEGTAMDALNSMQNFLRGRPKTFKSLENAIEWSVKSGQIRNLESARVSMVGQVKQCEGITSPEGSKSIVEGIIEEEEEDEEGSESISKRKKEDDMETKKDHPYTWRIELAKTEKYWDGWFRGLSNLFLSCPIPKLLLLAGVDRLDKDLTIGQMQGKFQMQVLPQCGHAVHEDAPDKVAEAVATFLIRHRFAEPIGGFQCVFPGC
Chain of UniProt P23219 (P23219 whole entry, looked up): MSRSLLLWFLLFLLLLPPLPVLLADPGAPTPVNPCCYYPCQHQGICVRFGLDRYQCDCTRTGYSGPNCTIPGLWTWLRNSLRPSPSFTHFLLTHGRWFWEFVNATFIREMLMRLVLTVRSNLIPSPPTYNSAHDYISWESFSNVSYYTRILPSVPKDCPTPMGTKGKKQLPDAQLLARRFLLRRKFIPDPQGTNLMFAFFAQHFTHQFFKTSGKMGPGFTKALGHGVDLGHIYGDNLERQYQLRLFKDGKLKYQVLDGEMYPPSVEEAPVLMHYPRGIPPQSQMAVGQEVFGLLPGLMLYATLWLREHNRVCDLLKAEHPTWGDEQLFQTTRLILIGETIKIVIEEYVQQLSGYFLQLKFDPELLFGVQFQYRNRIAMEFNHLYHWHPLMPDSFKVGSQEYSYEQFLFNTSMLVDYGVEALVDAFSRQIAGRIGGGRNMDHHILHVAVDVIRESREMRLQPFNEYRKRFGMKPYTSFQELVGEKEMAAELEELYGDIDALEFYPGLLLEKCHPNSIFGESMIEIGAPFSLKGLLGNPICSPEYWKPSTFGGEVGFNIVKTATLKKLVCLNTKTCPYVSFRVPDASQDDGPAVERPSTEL
Chain of UniProt Q16512 (Q16512 whole entry, looked up): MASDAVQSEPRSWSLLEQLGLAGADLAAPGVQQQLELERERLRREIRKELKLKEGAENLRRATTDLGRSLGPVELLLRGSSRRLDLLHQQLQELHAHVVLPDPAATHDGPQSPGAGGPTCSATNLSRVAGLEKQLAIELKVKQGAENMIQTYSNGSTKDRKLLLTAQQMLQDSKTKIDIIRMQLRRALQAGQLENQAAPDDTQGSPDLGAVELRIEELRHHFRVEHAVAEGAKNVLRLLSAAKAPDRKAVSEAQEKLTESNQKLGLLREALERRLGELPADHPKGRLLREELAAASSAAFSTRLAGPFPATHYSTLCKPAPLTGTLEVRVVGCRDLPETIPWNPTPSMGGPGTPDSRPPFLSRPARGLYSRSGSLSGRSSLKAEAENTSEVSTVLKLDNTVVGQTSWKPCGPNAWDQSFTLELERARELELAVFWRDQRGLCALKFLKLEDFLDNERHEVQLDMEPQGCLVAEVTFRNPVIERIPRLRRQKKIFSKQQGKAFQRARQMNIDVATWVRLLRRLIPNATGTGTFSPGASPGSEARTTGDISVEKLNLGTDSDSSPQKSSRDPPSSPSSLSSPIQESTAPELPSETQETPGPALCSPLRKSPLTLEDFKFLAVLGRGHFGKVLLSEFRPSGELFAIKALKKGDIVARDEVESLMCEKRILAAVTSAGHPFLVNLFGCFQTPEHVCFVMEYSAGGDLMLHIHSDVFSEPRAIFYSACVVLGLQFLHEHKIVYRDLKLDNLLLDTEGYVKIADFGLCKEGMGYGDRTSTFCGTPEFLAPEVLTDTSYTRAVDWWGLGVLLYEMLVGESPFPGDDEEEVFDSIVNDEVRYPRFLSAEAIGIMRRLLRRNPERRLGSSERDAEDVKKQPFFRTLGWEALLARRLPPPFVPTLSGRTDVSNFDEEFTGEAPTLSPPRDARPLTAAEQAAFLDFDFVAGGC
Chain of UniProt Q8TBX8 (Q8TBX8 whole entry, looked up): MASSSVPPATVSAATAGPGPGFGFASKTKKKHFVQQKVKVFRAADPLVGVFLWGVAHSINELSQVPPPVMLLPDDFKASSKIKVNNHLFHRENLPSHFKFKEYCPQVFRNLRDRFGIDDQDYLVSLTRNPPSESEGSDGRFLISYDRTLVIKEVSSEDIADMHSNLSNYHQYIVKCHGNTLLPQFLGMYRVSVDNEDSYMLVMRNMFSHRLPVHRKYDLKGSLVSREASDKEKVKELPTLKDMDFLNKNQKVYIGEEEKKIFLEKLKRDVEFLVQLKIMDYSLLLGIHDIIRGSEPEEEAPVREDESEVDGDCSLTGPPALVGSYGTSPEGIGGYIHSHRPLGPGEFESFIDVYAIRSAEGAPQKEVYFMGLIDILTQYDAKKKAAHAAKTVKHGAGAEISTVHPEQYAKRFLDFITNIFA
Chain of UniProt P53350 (P53350 whole entry, looked up): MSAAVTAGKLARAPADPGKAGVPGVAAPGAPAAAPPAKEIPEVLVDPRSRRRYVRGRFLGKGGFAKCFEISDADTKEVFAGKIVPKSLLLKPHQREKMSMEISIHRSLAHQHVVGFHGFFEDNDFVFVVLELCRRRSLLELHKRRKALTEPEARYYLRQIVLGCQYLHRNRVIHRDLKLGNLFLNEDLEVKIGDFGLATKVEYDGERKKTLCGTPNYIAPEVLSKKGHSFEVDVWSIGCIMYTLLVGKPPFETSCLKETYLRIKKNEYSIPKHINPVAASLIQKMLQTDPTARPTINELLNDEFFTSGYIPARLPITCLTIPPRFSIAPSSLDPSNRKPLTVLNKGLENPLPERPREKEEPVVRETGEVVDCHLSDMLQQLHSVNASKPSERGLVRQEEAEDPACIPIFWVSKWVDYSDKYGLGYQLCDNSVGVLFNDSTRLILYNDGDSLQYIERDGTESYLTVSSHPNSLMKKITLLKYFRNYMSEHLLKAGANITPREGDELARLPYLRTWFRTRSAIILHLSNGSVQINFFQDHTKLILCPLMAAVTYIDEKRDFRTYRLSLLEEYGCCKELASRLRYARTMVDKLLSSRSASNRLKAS
Chain of UniProt P31323 (P31323 whole entry, looked up): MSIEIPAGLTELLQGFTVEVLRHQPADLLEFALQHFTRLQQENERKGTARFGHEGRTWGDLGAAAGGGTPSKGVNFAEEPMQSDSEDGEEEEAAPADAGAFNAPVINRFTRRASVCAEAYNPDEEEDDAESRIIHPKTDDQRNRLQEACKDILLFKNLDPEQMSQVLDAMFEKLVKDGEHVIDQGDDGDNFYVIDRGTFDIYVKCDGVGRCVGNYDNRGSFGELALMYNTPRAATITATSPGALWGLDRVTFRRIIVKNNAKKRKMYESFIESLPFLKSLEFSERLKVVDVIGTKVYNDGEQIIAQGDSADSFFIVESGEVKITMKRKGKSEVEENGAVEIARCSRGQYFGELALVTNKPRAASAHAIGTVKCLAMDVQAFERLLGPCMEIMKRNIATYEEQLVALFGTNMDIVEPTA
Chain of UniProt Q9HAU0 (Q9HAU0 whole entry, looked up): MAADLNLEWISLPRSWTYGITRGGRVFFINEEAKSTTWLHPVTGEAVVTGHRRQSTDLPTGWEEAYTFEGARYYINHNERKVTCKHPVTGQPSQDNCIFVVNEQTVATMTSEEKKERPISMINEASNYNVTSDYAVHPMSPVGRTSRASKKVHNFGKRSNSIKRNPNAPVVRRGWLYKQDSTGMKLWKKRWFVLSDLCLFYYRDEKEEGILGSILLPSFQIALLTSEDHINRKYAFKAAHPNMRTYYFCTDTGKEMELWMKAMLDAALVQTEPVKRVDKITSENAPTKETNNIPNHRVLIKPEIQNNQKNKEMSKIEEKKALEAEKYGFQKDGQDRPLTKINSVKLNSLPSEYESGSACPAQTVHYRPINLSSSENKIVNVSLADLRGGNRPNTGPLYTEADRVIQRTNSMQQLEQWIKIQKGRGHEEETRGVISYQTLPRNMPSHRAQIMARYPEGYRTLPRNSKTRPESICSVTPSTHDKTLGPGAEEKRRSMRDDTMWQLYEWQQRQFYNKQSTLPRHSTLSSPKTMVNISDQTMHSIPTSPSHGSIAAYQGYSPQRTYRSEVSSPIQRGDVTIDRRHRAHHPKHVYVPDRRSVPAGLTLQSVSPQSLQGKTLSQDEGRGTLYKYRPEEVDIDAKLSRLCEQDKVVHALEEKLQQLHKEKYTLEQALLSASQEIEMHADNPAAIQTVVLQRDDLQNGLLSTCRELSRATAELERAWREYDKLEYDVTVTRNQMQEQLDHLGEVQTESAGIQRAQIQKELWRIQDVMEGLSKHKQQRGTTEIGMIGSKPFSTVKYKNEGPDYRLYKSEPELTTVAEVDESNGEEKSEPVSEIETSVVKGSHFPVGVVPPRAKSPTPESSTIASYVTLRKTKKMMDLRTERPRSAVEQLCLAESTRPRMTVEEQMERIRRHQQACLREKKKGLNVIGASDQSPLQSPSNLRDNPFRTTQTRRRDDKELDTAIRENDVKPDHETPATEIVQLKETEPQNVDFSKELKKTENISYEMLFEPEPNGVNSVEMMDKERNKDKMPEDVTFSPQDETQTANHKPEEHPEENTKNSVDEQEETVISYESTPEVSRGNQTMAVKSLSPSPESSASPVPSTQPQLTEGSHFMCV

Target | log2 fold change [1] | log2 fold change [2] | log2 fold change [3] | log2 fold change [4] | log2 fold change [5]
PUF60 (UniProt Q9UHX1) | -0.017 | 0.006 | 0.004 | 0.028 | 0.059
PTGS1 isoform 6 (UniProt P23219) | -0.007 | -0.035 | 0.077 | -0.026 | -0.11
PLEKHA5 isoform 6 (UniProt Q9HAU0) | 0 | -0.112 | -0.06 | -0.013 | 0.045
PRPH isoform 2 (UniProt P41219) | 0.002 | -0.006 | 0.03 | -0.059 | 0.119
PFDN2 (UniProt Q9UHV9) | 0.044 | -0.055 | -0.016 | -0.008 | 0.063
POLA1 (UniProt P09884) | 0.006 | 0.01 | 0.037 | -0.002 | 0.002
PUS3 (UniProt Q9BZE2) | -0.006 | -0.089 | -0.073 | 0.082 | 0.135
PIR (UniProt O00625) | -0.013 | 0.017 | 0.026 | 0.009 | 0.06
PDCD6IP isoform 2 (UniProt Q8WUM4) | -0.019 | -0.004 | 0.018 | 0.02 | 0.056
PRC1 (UniProt O43663) | 0.089 | 0.037 | 0.026 | 0.03 | 0.043
PTGES2 (UniProt Q9H7Z7) | 0.166 | -0.119 | -0.101 | -0.006 | 0.014
PRKD2 isoform 3 (UniProt Q9BZL6) | 0.001 | -0.031 | 0.121 | 0.02 | 0.104
PTPN6 isoform 4 (UniProt P29350) | 0.12 | 0.029 | 0.063 | 0.047 | 0.133
PIP4K2C (UniProt Q8TBX8) | -0.12 | -0.062 | -0.113 | -0.023 | -0.011
PLK1 (UniProt P53350) | 0.033 | 0.042 | 0.052 | -0.026 | 0.084
POLB (UniProt P06746) | -0.02 | -0.005 | 0.028 | 0.041 | 0.021
PYCR2 (UniProt Q96C36) | 0.007 | 0.036 | 0.013 | 0.004 | -0.054
PEF1 (UniProt Q9UBV8) | 0.016 | -0.039 | 0.055 | 0.048 | -0.031
PTK2 (UniProt Q05397) | 0.006 | -0.027 | -0.003 | 0.023 | -0.131

Target | log2 fold change [1] | log2 fold change [2] | log2 fold change [3] | log2 fold change [4] | log2 fold change [5]
PUS1 (UniProt Q9Y606) | 0 | 0.014 | 0.013 | -0.024 | 0.029
PGPEP1 (UniProt Q9NXJ5) | 0.027 | -0.071 | -0.013 | -0.025 | 0.012
PIK3C3 (UniProt Q8NEB9) | -0.041 | -0.032 | -0.036 | -0.014 | -0.114
PWP2 (UniProt Q15269) | -0.004 | -0.042 | -0.013 | -0.048 | 0.061
PGRMC1 (UniProt O00264) | 0.073 | -0.038 | 0.008 | -0.031 | -0.039
PKN1 isoform 2 (UniProt Q16512) | -0.003 | 0.017 | 0.023 | 0.029 | 0.022
POLR2B (UniProt P30876) | -0.021 | 0.024 | 0.019 | 0.021 | 0.013
PRKRA (UniProt O75569) | -0.002 | 0.027 | 0.031 | 0.029 | 0.036
PITRM1 isoform 2 (UniProt Q5JRX3) | 0.158 | -0.193 | 0.005 | 0.04 | 0.01
PTK2B (UniProt Q14289) | -0.056 | -0.012 | -0.036 | -0.009 | -0.034
PRMT5 (UniProt O14744) | -0.01 | 0.031 | 0.006 | -0.013 | 0.002
PRKAR2B (UniProt P31323) | -0.028 | 0.018 | 0.011 | -0.002 | 0.068
PTPN23 (UniProt Q9H3S7) | -0.033 | 0.011 | 0.007 | 0.024 | 0
PCBP2 isoform 3 (UniProt Q15366) | -0.011 | 0.017 | -0.041 | 0.061 | 0.05
PPP1R11 (UniProt O60927) | -0.025 | -0.095 | – | 0.014 | 0.001
PFN3 (UniProt P60673) | – | – | 0.072 | – | -0.004
PRKD3 (UniProt O94806) | 0.035 | 0 | 0.206 | – | -0.386
PIAS2 (UniProt O75928) | – | – | 0.001 | 0.046 | –
PPIL3 (UniProt Q9H2H8) | 0.067 | -0.012 | 0.035 | 0.028 | -0.237 (active)

Target | log2 fold change [1] | log2 fold change [2] | log2 fold change [3] | log2 fold change [4] | log2 fold change [5]
PHGDH, A0A286YFE1 | 0.061 | -0.111 | – | -0.095 | –
PKP3 isoform 2 (UniProt Q9Y446) | -0.049 | 0.014 | 0.002 | 0.062 | -0.004
POLR2F (UniProt P61218) | 0.013 | -0.105 | -0.163 | 0.381 | 0.359
PFKFB2 (UniProt O60825) | 0.016 | 0.001 | 0.03 | -0.001 | -0.008
PCF11 (UniProt O94913) | -0.135 | 0.018 | 0.022 | 0.008 | 0.079
PYGO2 (UniProt Q9BRQ0) | 0.064 | 0.031 | – | 0.024 | 0.011
POLR2F (UniProt U3KPV3) | – | – | – | -0.113 | –
PRR4 (UniProt Q16378) | – | – | -0.076 | – | -0.269
PI4KA (UniProt P42356) | -0.08 | -0.012 | 0.057 | -0.019 | -0.018
NA (UniProt Q4G0T1) | – | – | – | -0.027 | -0.025
PPFIA2 (UniProt O75334) | 0.022 | 0.041 | 0.003 | -0.016 | -0.132
PTK2 isoform 2 (UniProt Q05397) | 0.07 | 0.081 | – | -0.324 | –
PFN1 (UniProt I3L3D5) | 0.007 | 0.065 | – | – | 0.164
PNPLA4 (UniProt P41247) | – | – | -0.009 | 0.201 | -0.019
PPME1 (UniProt Q9Y570) | 0.057 | -0.02 | – | 0.06 | –
PHKG1 isoform 2 (UniProt Q16816) | – | – | -0.375 | -0.054 | -0.493
PIK3R1 (UniProt P27986) | -0.014 | -0.065 | 0.313 | -0.024 | -0.007
POC5 (UniProt Q8NA72) | 0.016 | -0.052 | 0.161 | 0.17 | -0.097
PDAP1 (UniProt Q13442) | 0.004 | 0.042 | 0.008 | 0.084 | -0.112
